Holding throughout (experiment): DAPPL (digital affinity profiling via proximity ligation, sequencing); 10 mM Tris-HCl pH 7.5, 50 mM NaCl, 1 mM DTT, 4% glycerol, room temperature, 30 min; GST-TFs on glutathione beads, 16-mer random dsDNA library, 0.1% formaldehyde crosslink after washing; high values mean tight binding
Assay [1] has as its target T1, FEV (Homo sapiens, UniProt Q99581 1-238).
T1 sequence: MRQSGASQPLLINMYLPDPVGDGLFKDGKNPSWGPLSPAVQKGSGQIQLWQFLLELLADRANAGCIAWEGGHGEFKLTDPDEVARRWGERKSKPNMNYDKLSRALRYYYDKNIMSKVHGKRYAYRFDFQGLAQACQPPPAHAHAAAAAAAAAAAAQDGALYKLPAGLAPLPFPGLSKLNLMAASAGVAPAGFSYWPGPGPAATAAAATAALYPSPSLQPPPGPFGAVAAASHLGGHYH
Particulars: protein: recombinant; tags: N-terminal GST; dsDNA, one strand shown. In a few lines:
(§1)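 In yeast, human transcription factors were expressed with a GST fusion, then pulled down on glutathione beads and given DNA barcodes. Pooled with a tag-only sample, they were exposed to 200 nmole of a 16-mer random double-stranded DNA library (Tris/NaCl/DTT/glycerol buffer, room temperature, 30 min), washed, crosslinked with 0.1% formaldehyde, proximity-ligated using BsaI/T4 ligase for 1 h at 37 °C, PCR-amplified and read on an Illumina NextSeq500. Each hexamer's frequency of reads for a factor, divided by the matching frequency for the tag-only sample, gives the binding signal.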

The target of assay [2] is ETV5 (Homo sapiens, UniProt P41161 1-510). The conditions noted are these: protein: recombinant; tags: N-terminal GST; dsDNA, one strand shown. In a few lines: as §1
Assay [3] deals with HSF1 (Homo sapiens, UniProt Q00613 1-529). Particulars: protein: recombinant; tags: N-terminal GST; chain copies: 3; dsDNA, one strand shown. An outline of the steps:
as §1

The target of assay [4] is T2, SPIC (Homo sapiens, UniProt Q8N5J4 1-248).
T2 sequence: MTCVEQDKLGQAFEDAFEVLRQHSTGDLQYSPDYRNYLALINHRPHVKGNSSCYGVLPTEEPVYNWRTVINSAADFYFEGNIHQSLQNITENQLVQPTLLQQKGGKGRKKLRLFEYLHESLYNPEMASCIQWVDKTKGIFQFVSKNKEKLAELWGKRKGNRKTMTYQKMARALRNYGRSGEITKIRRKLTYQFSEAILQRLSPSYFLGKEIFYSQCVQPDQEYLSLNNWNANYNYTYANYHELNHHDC
Particulars: protein: recombinant; tags: N-terminal GST; dsDNA, one strand shown. In a few lines: as §1

Assay [5] has as its target ELF4 (Homo sapiens, UniProt Q99607 1-663). Particulars: protein: recombinant; tags: N-terminal GST; dsDNA, one strand shown. An outline of the steps:
as §1

Assay [6] has as its target T3, ELK4 (Homo sapiens, UniProt P28324-2 1-405).
T3 sequence: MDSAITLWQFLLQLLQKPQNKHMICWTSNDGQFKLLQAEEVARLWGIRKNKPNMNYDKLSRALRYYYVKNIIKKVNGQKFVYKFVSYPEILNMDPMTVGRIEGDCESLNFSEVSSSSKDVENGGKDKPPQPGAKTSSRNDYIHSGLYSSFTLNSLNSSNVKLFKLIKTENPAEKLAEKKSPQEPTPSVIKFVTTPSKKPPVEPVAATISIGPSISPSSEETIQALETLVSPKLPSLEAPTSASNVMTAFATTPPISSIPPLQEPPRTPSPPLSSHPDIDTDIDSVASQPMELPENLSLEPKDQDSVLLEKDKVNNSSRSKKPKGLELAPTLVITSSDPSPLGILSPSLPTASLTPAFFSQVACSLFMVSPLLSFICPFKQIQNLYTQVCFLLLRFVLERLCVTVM
The conditions noted are these: protein: recombinant; tags: N-terminal GST; dsDNA, one strand shown. In a few lines:
as §1

Assay [7] has as its target T4, ETV2 (Homo sapiens, UniProt O00321 1-342).
T4 sequence: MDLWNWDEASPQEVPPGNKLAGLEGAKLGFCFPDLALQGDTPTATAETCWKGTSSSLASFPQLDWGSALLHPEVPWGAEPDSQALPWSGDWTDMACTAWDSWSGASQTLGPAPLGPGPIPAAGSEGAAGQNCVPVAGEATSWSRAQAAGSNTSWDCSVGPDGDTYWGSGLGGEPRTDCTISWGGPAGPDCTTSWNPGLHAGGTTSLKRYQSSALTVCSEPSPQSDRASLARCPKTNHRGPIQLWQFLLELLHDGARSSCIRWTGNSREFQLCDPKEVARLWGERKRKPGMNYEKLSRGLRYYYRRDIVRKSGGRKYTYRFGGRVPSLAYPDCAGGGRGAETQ
The conditions noted are these: protein: recombinant; tags: N-terminal GST; dsDNA, one strand shown. An outline of the steps:
as §1

The target in assay [8] is T5, ELF3 (Homo sapiens, UniProt P78545 1-371).
T5 sequence: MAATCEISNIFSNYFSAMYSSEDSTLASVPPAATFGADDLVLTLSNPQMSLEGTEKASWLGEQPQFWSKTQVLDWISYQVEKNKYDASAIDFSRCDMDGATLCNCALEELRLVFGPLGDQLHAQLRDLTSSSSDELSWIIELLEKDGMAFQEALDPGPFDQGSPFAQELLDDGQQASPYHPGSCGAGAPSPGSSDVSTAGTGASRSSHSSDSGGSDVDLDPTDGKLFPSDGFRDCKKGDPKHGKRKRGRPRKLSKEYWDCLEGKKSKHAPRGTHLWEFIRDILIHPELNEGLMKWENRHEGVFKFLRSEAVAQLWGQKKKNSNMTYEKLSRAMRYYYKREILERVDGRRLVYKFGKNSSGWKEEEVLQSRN
Particulars: protein: recombinant; tags: N-terminal GST; dsDNA, one strand shown. In a few lines: as §1

Assay [9] addresses CRX (Homo sapiens, UniProt O43186 1-299). The conditions noted are these: protein: recombinant; tags: N-terminal GST; dsDNA, one strand shown. In a few lines:
as §1

For assay [10], the target named is ETV1 (Homo sapiens, UniProt P50549 1-477). Particulars: protein: recombinant; tags: N-terminal GST; dsDNA, one strand shown. In a few lines:
as §1

The source of these data is paper PMC7862700, “An all-to-all approach to the identification of sequence-specific readers for epigenetic DNA modifications on cytosine”.

ETV5, sequence (P41161 whole entry): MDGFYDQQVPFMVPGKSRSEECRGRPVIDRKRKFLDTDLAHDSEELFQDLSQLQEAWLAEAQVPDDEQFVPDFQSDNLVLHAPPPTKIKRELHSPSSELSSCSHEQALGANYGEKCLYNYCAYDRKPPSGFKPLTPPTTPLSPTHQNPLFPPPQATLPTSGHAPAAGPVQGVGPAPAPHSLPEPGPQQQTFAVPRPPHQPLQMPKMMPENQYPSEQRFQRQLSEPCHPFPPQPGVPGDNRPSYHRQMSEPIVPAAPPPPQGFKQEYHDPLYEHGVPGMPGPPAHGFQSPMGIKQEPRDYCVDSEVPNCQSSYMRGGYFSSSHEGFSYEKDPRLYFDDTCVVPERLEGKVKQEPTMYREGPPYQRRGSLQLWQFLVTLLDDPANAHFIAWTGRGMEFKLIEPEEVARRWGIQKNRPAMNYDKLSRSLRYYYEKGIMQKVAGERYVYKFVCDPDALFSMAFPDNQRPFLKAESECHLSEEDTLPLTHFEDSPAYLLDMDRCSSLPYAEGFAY
ELF4, sequence (Q99607 whole entry): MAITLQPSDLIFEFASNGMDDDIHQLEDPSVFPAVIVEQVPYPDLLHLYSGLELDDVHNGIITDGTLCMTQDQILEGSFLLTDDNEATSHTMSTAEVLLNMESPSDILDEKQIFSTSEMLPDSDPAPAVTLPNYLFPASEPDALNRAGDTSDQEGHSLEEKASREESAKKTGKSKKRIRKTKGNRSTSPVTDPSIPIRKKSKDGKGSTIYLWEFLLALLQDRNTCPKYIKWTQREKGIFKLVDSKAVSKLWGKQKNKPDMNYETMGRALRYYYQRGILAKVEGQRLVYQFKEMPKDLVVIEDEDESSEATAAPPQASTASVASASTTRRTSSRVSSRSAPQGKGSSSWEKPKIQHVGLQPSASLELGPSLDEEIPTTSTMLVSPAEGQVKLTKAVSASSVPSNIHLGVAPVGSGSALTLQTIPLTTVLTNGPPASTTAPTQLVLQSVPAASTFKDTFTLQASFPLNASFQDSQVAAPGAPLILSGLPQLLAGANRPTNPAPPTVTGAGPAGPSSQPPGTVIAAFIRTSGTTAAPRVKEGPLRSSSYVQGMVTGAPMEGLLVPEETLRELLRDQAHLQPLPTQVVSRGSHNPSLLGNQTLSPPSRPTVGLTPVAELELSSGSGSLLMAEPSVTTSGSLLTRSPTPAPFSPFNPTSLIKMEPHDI
HSF1, sequence (Q00613 whole entry): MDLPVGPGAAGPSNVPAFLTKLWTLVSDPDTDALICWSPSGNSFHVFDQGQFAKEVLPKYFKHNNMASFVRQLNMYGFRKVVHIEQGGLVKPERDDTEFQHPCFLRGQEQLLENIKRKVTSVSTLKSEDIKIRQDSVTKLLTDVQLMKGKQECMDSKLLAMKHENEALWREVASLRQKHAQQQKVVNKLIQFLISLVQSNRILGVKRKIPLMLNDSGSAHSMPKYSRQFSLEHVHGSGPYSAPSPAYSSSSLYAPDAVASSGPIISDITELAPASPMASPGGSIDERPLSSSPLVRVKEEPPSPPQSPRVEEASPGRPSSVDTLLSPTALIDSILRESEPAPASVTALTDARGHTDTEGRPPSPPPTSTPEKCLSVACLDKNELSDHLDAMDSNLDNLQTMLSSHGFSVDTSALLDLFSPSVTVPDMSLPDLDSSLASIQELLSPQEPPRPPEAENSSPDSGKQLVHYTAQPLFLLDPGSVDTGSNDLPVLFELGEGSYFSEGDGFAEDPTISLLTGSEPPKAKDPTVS
CRX, sequence (O43186 whole entry): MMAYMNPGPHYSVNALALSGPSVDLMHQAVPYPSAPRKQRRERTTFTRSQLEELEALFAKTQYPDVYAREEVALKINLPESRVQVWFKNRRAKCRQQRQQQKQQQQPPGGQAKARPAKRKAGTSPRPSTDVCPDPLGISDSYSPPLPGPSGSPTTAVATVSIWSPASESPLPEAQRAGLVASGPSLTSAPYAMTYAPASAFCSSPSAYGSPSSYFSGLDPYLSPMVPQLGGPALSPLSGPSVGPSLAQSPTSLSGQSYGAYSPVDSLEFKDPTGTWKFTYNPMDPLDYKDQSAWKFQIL
ETV1, sequence (P50549 whole entry): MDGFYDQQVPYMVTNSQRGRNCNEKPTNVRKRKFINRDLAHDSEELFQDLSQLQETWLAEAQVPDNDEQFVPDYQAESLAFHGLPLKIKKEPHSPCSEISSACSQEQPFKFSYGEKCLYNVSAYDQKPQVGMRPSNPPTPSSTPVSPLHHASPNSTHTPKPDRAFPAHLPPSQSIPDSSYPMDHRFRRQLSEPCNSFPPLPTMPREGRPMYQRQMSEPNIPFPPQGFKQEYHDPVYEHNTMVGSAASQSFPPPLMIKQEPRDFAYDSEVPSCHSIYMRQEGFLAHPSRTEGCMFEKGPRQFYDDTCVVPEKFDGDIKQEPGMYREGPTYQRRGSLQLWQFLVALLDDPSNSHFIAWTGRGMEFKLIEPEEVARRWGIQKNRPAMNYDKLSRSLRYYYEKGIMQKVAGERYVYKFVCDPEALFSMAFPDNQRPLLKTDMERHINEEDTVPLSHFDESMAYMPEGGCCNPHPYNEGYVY

On to AATGAG, for which the binding signal in [1] is 1.14 fold enrichment (6-mer frequency, TF over GST control); in assay [2], 1.17 fold enrichment (6-mer frequency, TF over GST control); in [3] it was 1.05 fold enrichment (6-mer frequency, TF over GST control); in assay [4], 1.31 fold enrichment (6-mer frequency, TF over GST control); in [5], 1.14 fold enrichment (6-mer frequency, TF over GST control); in [6], 1.14 fold enrichment (6-mer frequency, TF over GST control). The binding signal in assay [7] was 1.46 fold enrichment (6-mer frequency, TF over GST control); in assay [8], 1.25 fold enrichment (6-mer frequency, TF over GST control); in [9] it was 1.08 fold enrichment (6-mer frequency, TF over GST control); in [10], 1.21 fold enrichment (6-mer frequency, TF over GST control).
CTCGTC: the binding signal in assay [1] is 1.31 fold enrichment (6-mer frequency, TF over GST control); in [2], 1.31 fold enrichment (6-mer frequency, TF over GST control); in assay [3] it was 1.22 fold enrichment (6-mer frequency, TF over GST control); in assay [4] it was 1.37 fold enrichment (6-mer frequency, TF over GST control); in [5], 1.42 fold enrichment (6-mer frequency, TF over GST control); in [6] it was 1.57 fold enrichment (6-mer frequency, TF over GST control). Also, the binding signal in [7] was 1.25 fold enrichment (6-mer frequency, TF over GST control); in assay [8] it was 1.47 fold enrichment (6-mer frequency, TF over GST control); in assay [9], 1.02 fold enrichment (6-mer frequency, TF over GST control); in [10], 1.45 fold enrichment (6-mer frequency, TF over GST control).
For the sequence CTACCT, the binding signal in assay [1] is 1.3 fold enrichment (6-mer frequency, TF over GST control); in assay [2] it was 1.36 fold enrichment (6-mer frequency, TF over GST control); in assay [3] it was 1.15 fold enrichment (6-mer frequency, TF over GST control); in [4], 1.38 fold enrichment (6-mer frequency, TF over GST control); in assay [5], 1.46 fold enrichment (6-mer frequency, TF over GST control); in assay [6], 1.36 fold enrichment (6-mer frequency, TF over GST control). Further, the binding signal was 1.54 fold enrichment (6-mer frequency, TF over GST control) in assay [7]; 1.18 fold enrichment (6-mer frequency, TF over GST control) in [8]; 1.23 fold enrichment (6-mer frequency, TF over GST control) in [9]; 1.54 fold enrichment (6-mer frequency, TF over GST control) in assay [10].
In the case of CCTCTA, the binding signal in assay [1] was 1.4 fold enrichment (6-mer frequency, TF over GST control); in [2], 1.27 fold enrichment (6-mer frequency, TF over GST control); in assay [3] it was 1.38 fold enrichment (6-mer frequency, TF over GST control); in assay [4], 1.37 fold enrichment (6-mer frequency, TF over GST control); in [5] it was 1.35 fold enrichment (6-mer frequency, TF over GST control); in [6], 1.24 fold enrichment (6-mer frequency, TF over GST control). Further, the binding signal in [7] is 1.37 fold enrichment (6-mer frequency, TF over GST control); in assay [8], 1.43 fold enrichment (6-mer frequency, TF over GST control); in assay [9] it was 1.45 fold enrichment (6-mer frequency, TF over GST control); in assay [10], 1.28 fold enrichment (6-mer frequency, TF over GST control).
Turning to ATTTGC, the binding signal in [1] was 1.29 fold enrichment (6-mer frequency, TF over GST control); in [2], 1.4 fold enrichment (6-mer frequency, TF over GST control); in assay [3], 1.47 fold enrichment (6-mer frequency, TF over GST control); in assay [4], 1.29 fold enrichment (6-mer frequency, TF over GST control); in [5], 1.23 fold enrichment (6-mer frequency, TF over GST control); in assay [6] it was 1.3 fold enrichment (6-mer frequency, TF over GST control). For the same sequence, the binding signal in assay [7] is 1.23 fold enrichment (6-mer frequency, TF over GST control); in assay [8], 1.33 fold enrichment (6-mer frequency, TF over GST control); in assay [9], 1.5 fold enrichment (6-mer frequency, TF over GST control); in [10] it was 1.38 fold enrichment (6-mer frequency, TF over GST control).
In the case of CTTCCG, the binding signal in assay [1] was 10.5 fold enrichment (6-mer frequency, TF over GST control); in assay [2] it was 8.45 fold enrichment (6-mer frequency, TF over GST control); in assay [3] it was 1.57 fold enrichment (6-mer frequency, TF over GST control); in assay [4], 7.54 fold enrichment (6-mer frequency, TF over GST control); in assay [5] it was 7.4 fold enrichment (6-mer frequency, TF over GST control); in assay [6], 6.22 fold enrichment (6-mer frequency, TF over GST control). For the same sequence, the binding signal in [7] is 7.7 fold enrichment (6-mer frequency, TF over GST control); in [8], 6.78 fold enrichment (6-mer frequency, TF over GST control); in assay [9], 1.27 fold enrichment (6-mer frequency, TF over GST control); in [10], 7.97 fold enrichment (6-mer frequency, TF over GST control).
As to CTCTTC, the binding signal is 1.73 fold enrichment (6-mer frequency, TF over GST control) in assay [1]; 1.76 fold enrichment (6-mer frequency, TF over GST control) in [2]; 1.25 fold enrichment (6-mer frequency, TF over GST control) in [3]; 1.69 fold enrichment (6-mer frequency, TF over GST control) in assay [4]; 1.68 fold enrichment (6-mer frequency, TF over GST control) in [5]; 1.66 fold enrichment (6-mer frequency, TF over GST control) in [6]. Moreover, the binding signal in [7] is 1.71 fold enrichment (6-mer frequency, TF over GST control); in assay [8], 1.67 fold enrichment (6-mer frequency, TF over GST control); in [9] it was 1.21 fold enrichment (6-mer frequency, TF over GST control); in [10], 1.71 fold enrichment (6-mer frequency, TF over GST control).
